Experimental data: PubChem BioAssay AID593 (National Center for Advancing Translational Sciences (NCATS), 2007)
Out of some 59,000 compounds screened, about 540 (0.92%) were called active. Inconclusive results (about 33%) are left out. The sample holds actives, similar compounds and a random draw of the others, so the mix is not that of the screen. Cut-off read from the data, not from the text of the source: active = max fluorescein-equivalent concentration above about 10 nM; inconclusive = between about 1.1 nM and that limit; inactive = weaker than that.

Experiment: qHTS Assay for Spectroscopic Profiling in Fluorescein Spectral Region
Details: Compound autofluorescence, 480/540 nm; max fluorescein-equivalent concentration: active compounds read high; outcome: fluorescein-equivalent
Excerpt: NIH Molecular Libraries Screening Centers Network [MLSCN]
NIH Chemical Genomics Center [NCGC]
Occasionally, the artifactual effect may originate from the compound's own spectral or other biophysical properties which generally tend to track its assay concentration. Pre-screening/profiling the library with respect to the compounds' spectral properties should help one exclude false positives early on. While the most informative fluorescent profiling data set is obtained by performing a full excitation and emission scan of each well by using a monochromator-based plate reader, such an approach is practical only on a very limited scale as scanning each well requires long time. An alternative approach, applied here, is to perform plate reader scans using selected excitation and emission wavelength pairs to generate a multidimensional relational database that correlates compound concentration and the respective relative fluorescence intensity at a given wavelength set. A standard curve of fluorescein present on each plate as six-point concentration series, was used to compute a normalized fluorescence response, termed dye-equivalent concentration, for each compound at each concentration.
NCGC Assay Protocol Summary:
100 mM Tris buffer, pH 8.0
The wells in columns 1 through 4 of a Kalypsys polypropylene 1536-well compound plate were filled with standard solutions of fluorophore corresponding to the spectral region of interest. Solutions of Fluorescein were placed in the following wells: Q1, R1: 3 mM, Q2, R2: 300 uM, Q3, R3: 30 uM, Q4, R4: zero (DMSO), S1, T1: 3 uM, S2, T2: 900 nM, S3, T3: 300 nM, S4, T4: zero (DMSO).
Six uL of buffer were dispensed to 1536-well Greiner black plates. Compounds and dye standards (23 nL) were transferred via Kalypsys PinTool. The plates were incubated for 15 min at room temperature, and then read on ViewLux (Perkin-Elmer) High-throughput CCD imager using 480 nm and 540 nm excitation and emission filter set.
Keywords: NIH Roadmap, MLSCN, MLI, MLSMR, qHTS, NCGC, Fluorescein, Fluorescent Profiling.

Structure (SMILES) | max fluorescein-equivalent concentration
Cc1cc(C)c2[nH]c(=O)c(C(c3nnnn3Cc3ccc4c(c3)OCO4)N3CCCC3)cc2c1 (centres undefined) | inactive
FC(F)(F)c1ccccc1-c1cc(NCc2ccccc2)ncn1 | inactive
NCC(=O)[C@@H](O)[C@H](O)[C@H](O)CO | inactive
CCOC(=O)CSc1nc2sc3c(c2c(=O)[nH]1)CC(C)(C)OC3 | inactive
O=c1c(-c2cccs2)nc2cnc(Oc3ccccc3)nc2n1-c1ccccc1 | inactive
S=c1[nH]nc(SCc2ccccc2Cl)c2[nH]cnc12 | inactive
CCCCOc1ccccc1/C=c1/sc2nc(-c3oc4ccccc4c3C)nn2c1=O | inactive
CCn1c(Cc2ccccc2)nnc1SCC(=O)Nc1ccccc1 | inactive
C[C@H]1O[C@@H](CC(=O)O)Cc2c1c(O)c1c(O)cc(-c3cc(=O)c4c(=O)c5c(c(=O)c=4c3=O)C[C@H](CC(=O)O)O[C@@H]5C)c(O)c1c2O | inactive
COc1ccc(C(=O)N(Cc2ccc(N(C)C)cc2)C2CCS(=O)(=O)C2)cc1 (centres undefined) | inactive
Cn1c(=O)c2[nH]c(NCC3CCCO3)nc2n(-c2ccccc2)c1=O (centres undefined) | inactive
O=C(NCCc1ccco1)c1nn(Cc2ccccc2)c(=O)c2ccccc12 | inactive
CS(=O)(=O)N1CCC2(CCN(c3ccncc3)CC2)CC1 | inactive
CCc1ccc(CCC(=O)Nc2ccc(S(N)(=O)=O)cc2)o1 | inactive
CN1CCN(C(=O)c2ccc(NS(=O)(=O)c3ccccc3)cc2)CC1 | inactive
Cc1ccsc1C(=O)OCC(=O)c1cc2ccccc2o1 | inactive
Oc1ccc2ccccc2c1C=NCc1c(O)ccc2ccccc12 | inactive
CC(=O)NS(=O)(=O)c1ccccc1 | inactive
COC(=O)c1ccc(NC(=O)CSc2nnc(-c3ccncc3)n2C)cc1 | inactive
CCOC(=O)c1cc2occc2n1CC(=O)NC1CCC(C)CC1 (centres undefined) | inactive
O=C(O)[C@H](CCc1ccccn1)c1ccccc1 | inactive
CCOC(=O)C1C(=O)NC(N2CCN(c3ccccc3)CC2)=NC1c1ccco1 (centres undefined) | inactive
CCOC(=O)c1cc2ccccc2nc1C | inactive
CCCCCCn1c(CN2CCCC(C)C2)nc2c1c(=O)n(C)c(=O)n2C (centres undefined) | inactive
O=S(=O)(O)c1ccc(O)c2ncccc12.O=S(=O)(O)c1ccc(O)c2ncccc12.[Zn] | inactive
CC(=NC1CCN(Cc2ccccc2)CC1)c1c(O)[nH]c(=O)[nH]c1=O | inactive
Cc1cc(NC(=O)Nc2ccccc2)n(-c2ccccc2)n1 | inactive

Structure (SMILES) | max fluorescein-equivalent concentration
CCOC(=O)c1cc2sccc2n1Cc1ccc(C#N)cc1 | inactive
Cc1ccccc1C(=O)Nc1cccc(-c2nnc(SCC(=O)O)n2C)c1 | inactive
CN(C)/C=C1/Nc2ccccc2C1=O | inactive
Nc1nc2c(ncn2[C@H]2CC[C@@H](CO)O2)c(=O)n1C(=O)c1ccccc1 | inactive
CCOC(=O)c1cc2n(c1C)-c1ccccc1C2=O | inactive
COCCn1nnnc1C(c1ccccc1Cl)N1CCN(c2ccccc2OC)CC1 (centres undefined) | inactive
O=S(=O)(Nc1ccc2nc(-c3ccco3)[nH]c2c1)c1ccccc1 | inactive
CCN(CC)S(=O)(=O)c1ccc2nc(CSc3nnnn3-c3ccc(O)cc3)[nH]c2c1 | inactive
COC(=O)N1CCC[C@@]2(CCN(C(=O)NC(C)C)C2)C1 | inactive
CN1CCN(Cc2nc3c(c(=O)n(C)c(=O)n3C)n2Cc2cccc3ccccc23)CC1 | inactive
COCCn1c(=O)c(C)nc2cnc(N(C)C)nc21 | inactive
COc1ccccc1N1CCN(Cc2nnnn2CCc2ccccc2)CC1 | inactive
CC(=O)N1CCN(c2ccc(NCc3ccc(C(C)C)cc3)cc2)CC1 | inactive
Cn1c(SCC(=O)c2cccs2)nnc1-c1ccco1 | inactive
CC(Sc1nncs1)C(=O)NCc1ccc2c(c1)OCO2 (centres undefined) | inactive
N=c1c2c3c(sc2ncn1N)CCCCC3 | inactive
CC1(C)Cc2ccccc2-c2nnc(-c3cccc(O)c3)n21 | inactive
Nc1ccc2c3c(cccc13)C(=O)NC2=O | 2000 nM (active)
CC(=O)c1cc(C#N)c(SCC(=O)C(C)(C)C)nc1C | inactive
CC(=O)c1cc2c(cc1N)OCO2 | inactive
Fc1ccccc1CCNc1nnnn1-c1ccccc1 | inactive
COc1ccc2oc(=O)c(C(=O)N3CCCc4ccccc43)cc2c1 | inactive
Cc1cc(C(F)(F)F)nn1CC(=O)N1CCCC1 | inactive
COc1ccccc1NC(=O)CSc1nc2sc(C)c(C)c2c(=O)n1Cc1ccco1 | inactive
COc1ccc(C(c2nnnn2Cc2cccs2)N2CCN(c3ccccc3)CC2)cc1OC (centres undefined) | inactive
COc1ccc2nc(NC3=NCN(CC4CCCO4)CN3)nc(C)c2c1 (centres undefined) | inactive
O=C(O)C1CC=C(Cl)CC1C(=O)NCc1ccccc1 (centres undefined) | inactive
